This is an account of results in PubChem BioAssay.

The assay has as its system wheat germ agglutinin (Triticum aestivum), Alexa647-labelled. The assay is described as follows: Alexa647-WGA lectin binding to printed small molecules – biochemical, small-molecule microarray, 635/667 nm fluorescence, artefact control for SMM control-protein annotation, profiling panel (AID 1140).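 Further: score merges 667 nm feature emission with signal to noise over triplicate slides.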 As to conditions: WGA-A647 binding, 635 nm fluorescence, higher = more signal.
Regarding `COC(=O)c1c2oc(c1C(=O)OC)C(=O)N(Cc1ccccc1)Cc1cn(nn1)C[C@H](Cc1ccccc1)NC(=O)N[C@H](CO)CC2`, the composite z-score amounted to 0.134. The figure for `O=C1O[C@H](c2ccccc2)[C@H](c2ccccc2)N2[C@H]1[C@@H](C(=O)Nc1nc3ccccc3s1)[C@]1(C(=O)Nc3ccc(C#CC4(O)CCCCCC4)cc31)[C@H]2c1ccccc1OCCO` is 0.742. The figure for `O=C1O[C@@H](c2ccccc2)[C@@H](c2ccccc2)N2[C@@H](c3ccccc3OCCO)[C@]3(C(=O)Nc4ccc(C#CCCO)cc43)[C@@H](C(=O)N3CCCCCCC3)[C@H]12` is 1.74; for `CC(C)N1CC=CC23O[C@@H]4C=CCOC(=O)[C@@H]4[C@H]2C(=O)N(CCCO)[C@@H]3C1=O` (stereo not given in full) it is -0.17; for `COc1ccc([Si](C)(C)[C@@H]2[C@@H](CC(=O)N(CCO)Cc3ccccc3)O[C@]3(C(=O)N(Cc4cccc(N5CCOC5=O)c4)c4ccccc43)[C@H]2C)cc1` it is 0.717. The molecule `COC(=O)[C@@]1(Cc2ccc(F)cc2)[C@H]2c3cc(C(=O)N4CCCC4)n(CCN4CNCC4=O)c3C[C@H]2CN1C(=O)c1ccccc1` gave a composite z-score of 1.01. Molecule `C=C[C@@H](COC(C)=O)N(C(=O)OC(C)(C)C)S(=O)(=O)c1ccc(Br)cc1` gave a composite z-score of 1.1. The same measure for `CN(C)C(=O)[C@]1(CCS(=O)(=O)c2ccccc2)N=C(c2ccc(OCCCO)cc2)O[C@@H]1c1ccccc1N=[N+]=[N-]`: 0.941; for `O=C1NC(=O)C2C1C=CC(C(O)c1ccco1)N2Nc1ccccn1` (stereo not given): 0.325. The figure for `C=CC[C@]1(C(=O)NCCN2CCOCC2)N=C(c2ccc(OCCCO)cc2)O[C@H]1c1ccccc1CN=[N+]=[N-]` is 1.03. The figure for `CCOC(=O)C[C@H]1[C@H](OC(=O)c2ccccc2-c2ccccc2)[C@@H](NC(=O)c2ccc(-c3ccccc3)cc2)c2cc(OCCCO)ccc2N1C(=O)c1ccc2ccccc2n1` is 0.181; for `CCCC[C@@H](O)C1=C(COc2ccccc2)C[C@H]2C(=O)N(C)C(=O)[C@H]2[C@H]1CO` it is -0.488; for `COCCOC(=O)N1C(=O)[C@@]2(c3cc(C#Cc4ccc(OC)cc4)ccc31)[C@H](C(=O)Nc1nc3ccccc3s1)[C@H]1C(=O)O[C@H](c3ccccc3)[C@H](c3ccccc3)N1[C@@H]2c1ccc(O)cc1` it is 0.927. With `COC1OC[C@]2(C)[C@H]3C4=C(CN2C(=O)OC(C)(C)C)[C@H](C)C(CO)C(CO)C4CC[C@@H]13` (stereo not given in full), the composite z-score came out at 1.41. Consider `COCCCNC(=O)[C@]1(CCS(=O)(=O)c2ccccc2)N=C(c2ccc(OCCCO)cc2)O[C@@H]1c1ccccc1N=[N+]=[N-]`, for which the composite z-score was found to be 1.13. The same measure for `CCCNC(=O)[C@@]1(c2ccc([N+](=O)[O-])cc2)CC(=O)N(C2CCCCC2)[C@@H]1c1ccc(CO)cc1`: 0.533. The same measure for `[N-]=[N+]=NCc1ccccc1C[C@@]1(C(=O)N2CCOCC2)N=C(c2ccc(OCCCO)cc2)O[C@@H]1c1ccccc1`: 0.529; for `NC(N)=NCCCn1cc(CNC(=O)[C@@H](N)Cc2ccccc2)nn1`: 0.465; for `COC(=O)[C@@]1(Cc2ccc(OC)cc2)[C@H]2c3cc(C(=O)N(C)C)n(CCO)c3C[C@H]2CN1C(=O)c1ccccc1`: 0.946. The figure for `COCCCNC(=O)[C@@]1(Cc2ccccc2CN=[N+]=[N-])N=C(c2ccc(OCCCO)cc2)O[C@H]1c1ccccc1` is 0.73; for `C=C[C@@H](OC)[C@H](OC(=O)Nc1ccc(SC)cc1)c1ccc(O)c(F)c1` it is 0.679. On to `CCCCCCCCCCC(O)C1C=CC2C(=O)N(C)C(=O)C2N1Nc1ccc([N+](=O)[O-])cc1[N+](=O)[O-]` (stereo not given), for which the composite z-score was determined as 1. The figure for `O=C(NCc1ccccc1)[C@@H]1c2ccccc2C(=O)N(Cc2ccccc2C(F)(F)F)[C@H]1c1ccc(CO)cc1` is 0.32; for `COCCOC(=O)N1C(=O)[C@@]2(c3cc(C#CCCO)ccc31)[C@H](C(=O)Nc1nc3ccccc3s1)[C@H]1C(=O)O[C@H](c3ccccc3)[C@H](c3ccccc3)N1[C@@H]2c1ccccc1OCCO` it is 0.902. Molecule `COCCOC(=O)N1C(=O)[C@@]2(c3cc(C#CCC(C(=O)OC)C(=O)OC)ccc31)[C@H](C(=O)N1CCc3cc(OC)c(OC)cc3C1)[C@H]1C(=O)O[C@H](c3ccccc3)[C@H](c3ccccc3)N1[C@@H]2c1ccc(OCCO)cc1` gave a composite z-score of 0.519. In the case of `COc1ccc(CCNC(=O)[C@@]2(Sc3ccc(C)cc3)CC(=O)N(C3Cc4ccccc4C3)[C@@H]2c2ccc(CO)cc2)cc1`, the composite z-score was determined as 0.437.

`CC1=C([C@H](O)CCc2ccccc2)[C@H](CO)[C@@H]2C(=O)N(C)C(=O)[C@@H]2C1` yielded a composite z-score of 0.133. `COc1ccccc1CN1C(=O)c2ccccc2[C@@]2(Cc3ccccc3N(CC(F)(F)F)C2=O)[C@@H]1c1ccc(CO)cc1` showed a composite z-score of -0.0716. Take `CC(C)(C)OC(=O)CC[C@]1(C(=O)NCc2ccccc2)N=C(c2ccc(OCCCO)cc2)O[C@H]1c1ccccc1CN=[N+]=[N-]`: the composite z-score is 0.571.

As for `O=C(NCC(F)(F)F)[C@@H]1c2ccccc2C(=O)N(Cc2ccc(OC(F)(F)F)cc2)[C@H]1c1ccc(CO)cc1`, the composite z-score was 0.444. For `COc1ccc([Si](C)(C)[C@H]2[C@H](CCn3cc([C@H](O)c4ccccc4)nn3)O[C@@]3(C(=O)N(Cc4ccc(N5C(=O)c6cccc7cccc5c67)cc4)c4ccccc43)[C@@H]2C)cc1`, the composite z-score amounted to 0.0681. `CCCCCCc1nc(C2CC2)cc2c1[Si](C(C)C)(C(C)C)O[C@H]2c1ccccc1`: the composite z-score was -0.127.

Regarding `COc1cc2c(cc1OC)CN(C(=O)[C@@H]1[C@H]3C(=O)O[C@H](c4ccccc4)[C@H](c4ccccc4)N3[C@H](c3ccc(OCCO)cc3)[C@@]13C(=O)Nc1ccccc13)CC2`, the composite z-score was found to be 1.3. As to `CCOC(=O)C[C@H]1[C@H](OC(=O)c2ccc(C(=O)c3ccccc3)cc2)[C@@H](NC(=O)Cc2ccc(OC)cc2)c2cc(OCCCO)ccc2N1C(=O)c1ccccc1`, the composite z-score was -0.337.

Turning to `Cc1cc(C)c(C(O)C2C=CC3C(=O)NC(=O)C3N2Nc2ccc(Cl)cc2Cl)c(C)c1` (stereo not given), the composite z-score is 1.19.
